Data: PubChem BioAssay AID720690 (Broad Institute, 2013)
Entries with a potency or affinity are not part of this list. Unmarked numbers belong to inactive results.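 How the source made its calls: active means every repeat run showing a signal drop whose fitted half-maximal concentration is at most twice the top tested concentration; inconclusive means repeat runs disagree, or flat partial drop, or poor fit; inactive means the rest.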

Test: HEK293T cytotoxicity, dose response, cytotoxicity control for miR-122 modulator project, cell-based, activator set, cherry-pick (AID 720690);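 further: 0% = neutral control wells and -100% = MG132 cytotoxic control wells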
Conditions: HEK293T viability, CellTiter-Glo luminescence, 48 h; series mostly up to 26 µM; activity change, negative = cytotoxicity: at the top concentration

For `C/C=C/c1ccc([C@@H]2[C@@H](CO)N(Cc3ccccn3)[C@H]2CNC(=O)CC)cc1`, which “activity change, negative = cytotoxicity” value is on record?
The value was 22.3% [at 23.5 µM].

With `CCN(C[C@H]1N[C@@H](CO)[C@@H]1c1ccc(C2=CCCC2)cc1)C(=O)c1cccnc1` as the compound, how does the “activity change, negative = cytotoxicity” value read?
Its value is -10.3%.

With `O=C(c1cccc(F)c1)N1C[C@@H]2[C@H](c3ccccc31)[C@H](CO)N2C(=O)Cc1ccccc1` as the compound, how does the “activity change, negative = cytotoxicity” value read?
The value was -12.1%.

Which “activity change, negative = cytotoxicity” value does the source give for `CN1C(=O)c2cc(NC(=O)Nc3ccc(Cl)cc3)ccc2OC[C@H]2O[C@H](CC(=O)NCCN3CCCCC3)CC[C@H]21` here?
The value was 4.21% [at 23.5 µM].

Which “activity change, negative = cytotoxicity” value does the source give for `Cc1cc(C(=O)Nc2ccc3c(c2)C(=O)N(C)[C@H]2CC[C@@H](CC(=O)N[C@@H](C)c4ccccc4)O[C@H]2CO3)no1` here?
Its value is -6.39% [at 23.5 µM].

With `N#Cc1c(N)nc2c(c1-c1cccs1)CCCC2` as the compound, how does the “activity change, negative = cytotoxicity” value read?
Its value is 9.87%.

With `COC(=O)C[C@@H]1CC[C@H]2[C@@H](COc3ccc(NC(=O)Nc4ccccc4C)cc3C(=O)N2C)O1` as the compound, how does the “activity change, negative = cytotoxicity” value read?
The value was 2.59%.

With `COc1ccc(NC(=O)COC(=O)CCCc2c[nH]c3ccccc23)cc1` as the compound, how does the “activity change, negative = cytotoxicity” value read?
The value was 1.82%.

For `O=C(NC[C@@H]1[C@H](c2ccccc2)[C@@H](CO)N1Cc1cccnc1)c1ccccn1`, which “activity change, negative = cytotoxicity” value is on record?
Its value is 35.7%.

Which “activity change, negative = cytotoxicity” value does the source give for `CCOc1ccc2nc(NS(=O)(=O)c3cccs3)sc2c1` here?
Its value is 4.68%.

With `COc1cccc(C(=O)Nc2ccc3c(c2)C(=O)N(C)[C@H]2CC[C@H](CC(=O)NCc4ccc(F)cc4)O[C@H]2CO3)c1` as the compound, how does the “activity change, negative = cytotoxicity” value read?
The value was -30.3%.

Which “activity change, negative = cytotoxicity” value does the source give for `COC(=O)C[C@@H]1CC[C@@H]2[C@H](COc3ccc(NC(=O)c4ccc(F)c(F)c4)cc3C(=O)N2C)O1` here?
Its value is 5.94%.

With `CC(=O)N(C)C[C@@H]1[C@@H](c2ccccc2)[C@H](CO)N1C(=O)C1CCC1` as the compound, how does the “activity change, negative = cytotoxicity” value read?
The value was -7.02%.

With `CCS(=O)(=O)Nc1ccc2c(c1)C(=O)N(C)[C@@H]1CC[C@@H](CC(=O)NCCCN3CCOCC3)O[C@@H]1CO2` as the compound, how does the “activity change, negative = cytotoxicity” value read?
Its value is -12.1%.

Which “activity change, negative = cytotoxicity” value does the source give for `CN1C(=O)c2cc(NC(=O)c3cccc(C(F)(F)F)c3)ccc2OC[C@H]2O[C@H](CC(=O)NCCN3CCCC3)CC[C@H]21` here?
The value was -2.32%.

Which “activity change, negative = cytotoxicity” value does the source give for `CCCC(=O)Nc1ccc2c(c1)C(=O)N(C)[C@@H]1CC[C@H](CC(=O)NCCOC)O[C@H]1CO2` here?
The value was -5.25%.

For `CC(=O)N(C[C@H]1N[C@H](CO)[C@@H]1c1ccc(-c2ccccc2)cc1)C(C)C`, which “activity change, negative = cytotoxicity” value is on record?
The value was -0.118%.

With `C=CCNC(=S)NNC(=O)Cn1c(-c2ccccc2)cc(=O)n2ncnc12` as the compound, how does the “activity change, negative = cytotoxicity” value read?
Its value is 14.3%.

With `COc1ccc(NS(=O)(=O)c2ccc(NC(=O)C(C)(C(F)(F)F)C(F)(F)F)cc2)nn1` as the compound, how does the “activity change, negative = cytotoxicity” value read?
The value was 5.66%.

With `COCC(=O)N(C[C@H]1[C@H](c2ccccc2)[C@@H](CO)N1C(=O)NC(C)C)C(C)C` as the compound, how does the “activity change, negative = cytotoxicity” value read?
The value was 5.41%.

With `COCC(=O)Nc1ccc2c(c1)C(=O)N(C)[C@@H]1CC[C@@H](CC(=O)NCc3ccc(OC)cc3)O[C@H]1CO2` as the compound, how does the “activity change, negative = cytotoxicity” value read?
Its value is 1.5%.

For `COc1ccc(CNC(=O)NCCc2c[nH]c3ccccc23)cc1`, which “activity change, negative = cytotoxicity” value is on record?
The value was 26.2%.

With `CCNC(=O)C[C@@H]1CC[C@H]2[C@@H](COc3ccc(NC(=O)c4ccc(C(F)(F)F)cc4)cc3C(=O)N2C)O1` as the compound, how does the “activity change, negative = cytotoxicity” value read?
The value was -6.62% [at 23.5 µM].

Which “activity change, negative = cytotoxicity” value does the source give for `COCCNC(=O)C[C@H]1CC[C@@H]2[C@H](COc3ccc(NC(=O)c4cnccn4)cc3C(=O)N2C)O1` here?
The value was -7.42% [at 23.5 µM].

Which “activity change, negative = cytotoxicity” value does the source give for `CN(C)c1ncnc2c1ncn2C1OC(CO)C(O)C1O` (centres undefined) here?
The value was -19.5%.

Which “activity change, negative = cytotoxicity” value does the source give for `CN(C)CCCNC(=O)C[C@@H]1CC[C@@H]2[C@@H](COc3ccc(NC(=O)NC4CCCC4)cc3C(=O)N2C)O1` here?
The value was 11.1% [at 23.5 µM].

Which “activity change, negative = cytotoxicity” value does the source give for `C/C=C/c1ccc([C@@H]2[C@@H](CN(C(=O)COC)C(C)C)N(C(C)=O)[C@H]2CO)cc1` here?
Its value is -16.8%.

For `CC(=O)N1[C@H](CN(C)S(=O)(=O)c2ccccc2)[C@H](c2ccccc2)[C@@H]1CO`, which “activity change, negative = cytotoxicity” value is on record?
The value was -9.41%.

Which “activity change, negative = cytotoxicity” value does the source give for `CCCNC(=O)N1C[C@@H]2[C@H](c3ccccc31)[C@@H](CO)N2C(=O)C1CCOCC1` here?
Its value is -10.2%.

With `CN1C(=O)c2cc(NC(=O)c3ccc(C(F)(F)F)cc3)ccc2OC[C@H]2O[C@H](CC(=O)O)CC[C@@H]21` as the compound, how does the “activity change, negative = cytotoxicity” value read?
Its value is -8.07%.

For `CC(=O)N1[C@H](CO)[C@H](c2ccccc2)[C@@H]1CN(C(=O)c1ccc(F)cc1)C(C)C`, which “activity change, negative = cytotoxicity” value is on record?
Its value is 13.3% [at 23.5 µM].

Which “activity change, negative = cytotoxicity” value does the source give for `O=CN1CCN(C(=O)c2ccccc2F)CC1` here?
The value was 16.3%.

For `COc1cccc(S(=O)(=O)N(C)C[C@@H]2Oc3cc(C4=CCCC4)ccc3S(=O)(=O)N([C@H](C)CO)C[C@@H]2C)c1`, which “activity change, negative = cytotoxicity” value is on record?
The value was -35.5%.

Which “activity change, negative = cytotoxicity” value does the source give for `CCNC(=O)C[C@@H]1CC[C@H]2[C@H](COc3ccc(NC(=O)c4cccc(C(F)(F)F)c4)cc3C(=O)N2C)O1` here?
Its value is -6.43% [at 23.5 µM].

Which “activity change, negative = cytotoxicity” value does the source give for `COCC(=O)N(C)C[C@H]1Oc2cc(C#Cc3cccnc3)ccc2S(=O)(=O)N([C@@H](C)CO)C[C@@H]1C` here?
Its value is -22.5%.

With `CCN(C[C@@H]1N[C@@H](CO)[C@@H]1c1ccc(C2=CCCC2)cc1)C(=O)c1cccnc1` as the compound, how does the “activity change, negative = cytotoxicity” value read?
The value was 8.54% [at 23.5 µM].

With `CCC(=O)N(C)C[C@@H]1[C@H](c2ccc(-c3ccccc3F)cc2)[C@H](CO)N1C(C)=O` as the compound, how does the “activity change, negative = cytotoxicity” value read?
The value was -4.35%.

Which “activity change, negative = cytotoxicity” value does the source give for `C[C@@H]1CN([C@@H](C)CO)S(=O)(=O)c2ccc(C#CC3(O)CCCC3)cc2O[C@@H]1CN(C)C(=O)c1cccnc1` here?
The value was -6.13%.

For `COc1ccc(S(=O)(=O)Nc2cccc3c2O[C@H](CN(C)CC2CCCCC2)[C@@H](C)CN([C@H](C)CO)C3=O)cc1`, which “activity change, negative = cytotoxicity” value is on record?
The value was 3.99%.
